PNC assembly inh = blocks assembly of the perinucleolar compartment; PC3M PTB-GFP, PNC prevalence imaging, 16 h; stronger effect = lower value; activity change (PNC), negative = inhibition, % at 10 µM; 140,000 tested, 3.1% active;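 active = readout at or below -70, meaning at least 70% loss of cells showing the perinucleolar compartment, a nuclear body marking cancer cells; inconclusive = readout between -30 and a set limit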;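 also: plate controls were DMSO wells for no effect and camptothecin positive control wells for full effect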
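Read-out is percentage of cells bearing a perinucleolar compartment, from automated 20x imaging of fixed, Hoechst-stained PC3M PTB-GFP cells. Cells were seeded 4 h, then exposed 16 h to compound (23 nl of library stock) in duplicate plates.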
IMPase Li cell = membrane-permeable IMPase blocker, potentiated with lithium. CHO-M1 cells, IP1 TR-FRET (IP-One), carbachol + lithium. Potency, µM (doses to about 59.4 µM), for the others: top-dose activity, negative = IMPase inhibition, usual class: inhibitors. 210,000 tested, 0.35% active. AID 1457; active = well fitted curve in the direction sought with a large enough effect; inconclusive = small, poorly fitted or top-dose-only effect, or another doubt; inactive = no such curve, though single readings can be large; an effect the other way counts as inactive or inconclusive;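 also: IP1 builds up when IMPase is blocked and the TR-FRET signal falls; potency is read from the fitted curve at half-maximal effect; plate controls were basal vehicle for no effect and high inhibitor control for full effect; nearly all actives have a fitted effect of over 50% in size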
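Lithium-sensitised IP1 accumulation assay; M1-expressing CHO cells treated 30 min at 37C with compound. Competitive antibody detection by time-resolved FRET followed a 10 min room-temperature lysis step.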
IMPase cell inh = IMPase inhibition in cells | 120,000 tested, under 10 active | inhibition (IP1 accumulation), % at 46.1 µM | CHO-M1 cells, IP1 accumulation, HTRF TR-FRET ratio | P97697; active = well fitted curve in the direction sought with a large enough effect in the signal ratio, not every such curve was filed as active; inconclusive = small, poorly fitted or top-dose-only effect, or a change in a side signal; inactive = no such curve, though single readings can be large or run the other way; the % refers to the signal ratio;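 also: cells stimulated with carbachol in lithium chloride buffer; plate controls were DMSO basal wells for no effect and reference inhibitor wells for full effect; higher means more IMPase inhibition seen as more IP1 and lower FRET ratio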
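CHO-M1 cells (CHO stably expressing M1 receptor), compound up to 46 uM final, stimulated with carbachol (50 uM as added) in buffer with 50mM LiCl, pH 7.4, 30 min at 37C. Cytosolic IP1 read by TR-FRET; AC50 from Hill fits.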
ALDH1A1 block = blocks purified human ALDH1A1 activity. P00352. 220,000 tested, 7.3% active. Purified ALDH1A1, NADH fluorescence, propionaldehyde substrate. Potency, µM (titrated, usually from 75.3 µM), for inactives: at the highest dose activity, negative = inhibition, actives largely listed as inhibitors. AID 1030;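 also: potency is read from the fitted curve at half-maximal effect; plate controls were no enzyme wells and a reference inhibitor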
Target sequence (P00352 whole entry, looked up): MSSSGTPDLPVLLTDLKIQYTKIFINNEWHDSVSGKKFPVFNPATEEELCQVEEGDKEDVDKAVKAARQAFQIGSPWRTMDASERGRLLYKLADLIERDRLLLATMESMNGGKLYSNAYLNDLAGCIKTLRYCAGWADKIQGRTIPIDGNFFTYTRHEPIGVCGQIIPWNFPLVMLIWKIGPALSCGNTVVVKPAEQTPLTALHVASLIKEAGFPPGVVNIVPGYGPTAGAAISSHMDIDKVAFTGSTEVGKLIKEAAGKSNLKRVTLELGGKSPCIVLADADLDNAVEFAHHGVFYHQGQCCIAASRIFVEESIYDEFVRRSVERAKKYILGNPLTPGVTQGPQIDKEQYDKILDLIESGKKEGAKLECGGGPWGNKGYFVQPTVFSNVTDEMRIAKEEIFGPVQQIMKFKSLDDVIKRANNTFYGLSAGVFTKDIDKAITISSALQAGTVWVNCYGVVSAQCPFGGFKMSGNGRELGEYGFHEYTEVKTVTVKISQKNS
HPGD inh = inhibitors of human 15-hydroxyprostaglandin dehydrogenase (HPGD); P15428; purified HPGD, NADH fluorescence kinetic, PGE2 substrate; Potency, µM, for inactives: at the top dose activity change, negative = inhibition, most hits filed as inhibitors; 150,000 tested, 4.3% active; AID 894; also: potency is read from the fitted curve at half-maximal effect; % is scaled to controls: 0 for no effect and ±100 for the full control effect
Target sequence (P15428 whole entry, looked up): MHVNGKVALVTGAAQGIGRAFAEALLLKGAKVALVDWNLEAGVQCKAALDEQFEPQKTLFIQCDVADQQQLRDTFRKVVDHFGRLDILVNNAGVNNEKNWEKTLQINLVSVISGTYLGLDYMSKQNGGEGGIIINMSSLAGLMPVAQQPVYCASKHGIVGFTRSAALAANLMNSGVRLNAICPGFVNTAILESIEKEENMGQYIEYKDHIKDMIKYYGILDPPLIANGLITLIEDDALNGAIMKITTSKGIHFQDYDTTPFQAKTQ
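20 nM HPGD preincubated 15 min at room temperature with compound in 50 mM Tris-HCl pH 8, 0.01% Tween 20. Started with 1 mM NAD+ and 30 uM prostaglandin E2; NADH fluorescence (360/450 nm) read 5 times over 30-s intervals, last minus first.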
12-hLO inh = 12-hLO (ALOX12) enzyme inhibition | P18054 | purified 12-hLO, xylenol orange hydroperoxide absorbance | Potency, µM (titrated, usually from 57.1 µM), for inactives: at the highest dose activity change, negative = inhibition, most hits filed as inhibitors | 150,000 tested, 0.12% active; active = well fitted curve in the direction sought with a large enough effect; inconclusive = small, poorly fitted or top-dose-only effect, or another doubt; inactive = no such curve, though single readings can be large; an effect the other way counts as inactive or inconclusive; also: potency is read from the fitted curve at half-maximal effect; % is scaled to controls: 0 for no effect and ±100 for the full control effect; nearly all actives have a fitted effect of over 55% in size
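Hydroperoxide output read as Fe(III)-xylenol orange absorbance, 573-to-405 nm ratio, after 30 min reaction with 40 uM arachidonic acid. Enzyme: 150 nM purified human 12hLO, 15 min compound preincubation; 25 mM Hepes pH 7.0, room temperature.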
HPGD inh conf = confirmation of human HPGD inhibitors; shares compounds with HPGD inh; recombinant HPGD, NADH fluorescence, PGE2 substrate; Potency, µM (titrated, usually from 57.1 µM), for the others: at the highest dose activity change, negative = inhibition, actives largely listed as inhibitors; 90 tested, 90% active; AID 2429; calls by dose curve
* hit, by the source's call; ? = inconclusive; / = no result given; [ ] = another dose, or the depositor's remark. A selection: hits, their analogues and other compounds. The true share with any hit is near 11%. Unless noted, calls follow the shape of the dose curve; as a rule, active = well fitted inhibition curve with a large enough effect (not every such curve was filed as active); inconclusive = small, poorly fitted or top-dose-only effect, or another doubt; inactive = no such curve, though single readings can be large or run the other way.

SMILES	PNC assembly inh	IMPase Li cell	IMPase cell inh	ALDH1A1 block	HPGD inh	12-hLO inh	HPGD inh conf
CC1=CCC2C(=O)N(c3ccc(C(=O)N4CCCCCC4)cc3)C(=O)C2C1 (centres undefined)	26	-12%[38.3 µM]	4	?	1.4µM*	2%	0.79µM*
NNC(=O)c1cc(-c2ccc(O)cc2)nc2ccc(Br)cc12	/	/	/	14µM*	/	/	/
CCCCCC(=O)NC(=S)NNC(=O)CC	-9	23%[38.3 µM]	3	?	-8%	-5%	/
Cc1cccn2c(=O)c(C=Nc3ccccc3)c(NCCO)nc12	23	-17%[38.3 µM]	-2	?	?	6%	/
O=C(c1ccc(N2C(=O)C3CC=C(Cl)CC3C2=O)cc1)N1CCCCC1 (centres undefined)	-25	13%[38.3 µM]	-2	18µM*	0.5µM*	-6%	0.25µM*
Cc1[nH]nc(N=CC2=C(O)CC(c3ccco3)CC2=O)c1-c1ccccc1 (centres undefined)	12	/	12	?	/	?	/
O=c1[nH]c(SCc2ccccc2Cl)nc2c1CCC2	-101*	11%[38.3 µM]	4	-4%	1µM*	-5%	2.2µM*
O=C(c1ccco1)N1CCN(C(=O)c2cnn3c2NC(c2cccs2)CC3C(F)(F)F)CC1 (centres undefined)	3	15%[38.3 µM]	-3	-1%	-3%	-3%	/
CC(=O)Nc1ccccc1-c1nc2ccc(C(=O)N3CCN(c4ccccc4)CC3)cc2[nH]c1=O	143	14%	0	28µM*	?	-4%	/
Nc1nc(-c2ccc3c(c2)NC(=O)CO3)cs1	?	37%[38.3 µM]	0	3.2µM*	18µM*	-17%	/
Cc1cccc(-n2cnc3cc(C(=O)N4CCCCC4)ccc32)c1	-26	-4%[38.3 µM]	4	4µM*	0.071µM*	-1%	0.056µM*
CC(=O)OCc1nc2sc3c(c2c(=O)[nH]1)CCCC3	3	2%	9	?	-3%	3%	/
CC1CCCN(C(=O)c2ccc(COc3ccccc3Br)cc2)C1 (centres undefined)	31	46%[38.3 µM]	4	25µM*	0.089µM*	-18%	0.13µM*
Cc1cc2ccccn2c1C(=O)c1ccc(Cl)c([N+](=O)[O-])c1	/	17%	/	2%	/	/	/
CC(C)[C@@H](OCc1ccccc1)[C@H](C)/C=N\OC[C@@H](O)COCc1ccco1	/	/	/	6%[13.5 µM]	/	/	/
CCCCCCCCCCCCC/C=C/[C@@H](O)[C@H](CO)N(C)C	/	-15%	/	0%	-2%	-1%	/
COCCNC(=O)c1cc2oc3ccccc3c2n1C	4	15%[38.3 µM]	9	?	1.4µM*	6%	1.6µM*
COc1ccc(N2CCN(C(=O)c3ccc(CSc4ccccc4)cc3)CC2)cc1	18	5%	/	0%	-12%	2%	-20%
COc1ccc(CCNC(=O)CC(c2ccccc2)c2cccc(C)c2O)cc1OC (centres undefined)	/	7%	/	1%	/	/	/
COC(=O)[C@@]1(Cc2ccc(OC)cc2)[C@H]2c3cc(C(=O)N4CCCC4)n(CCc4c[nH]c5cc(F)ccc45)c3C[C@H]2CN1C(=O)c1ccccc1	/	3%	/	-15%	-8%	-18%	/
O=c1c2ccccc2sn1-c1cc(S(=O)(=O)N2CCOCC2)ccc1N1CCCC1	-108*	42%[38.3 µM]	7	0.022µM*	0.22µM*	0.5µM*	2.5µM*
CCn1c(SCC(=O)N2CCCC2)nc2ccccc2c1=O	8	14%[38.3 µM]	4	-5%	?	2%	/
C=C(C)CSc1nc2sc3c(c2c(=O)n1-c1ccccc1)CC(C(C)C)OC3 (centres undefined)	/	/	-7	/	/	/	/
O=C1CC(N2CCN(c3ccccc3Cl)CC2)C(=O)N1c1ccc(F)cc1 (centres undefined)	?	-7%[38.3 µM]	-5	-6%	-5%	-6%	/
O=C(c1ccc(N2C(=O)C3CCCCC3C2=O)cc1)N1CCCCC1 (centres undefined)	15	-3%	/	?	1µM*	-1%	0.56µM*
SMILES	PNC assembly inh	IMPase Li cell	IMPase cell inh	ALDH1A1 block	HPGD inh	12-hLO inh	HPGD inh conf
CCOc1ccc(S(=O)(=O)N(CC(=O)NCCSc2ccccc2)c2ccccc2)cc1	/	/	1	/	/	/	/
COc1ccc(CN(C(=S)Nc2ccccc2)C2CC(=O)N(c3ccccc3)C2=O)cc1 (centres undefined)	16	4%	4	-13%	-8%	3%	/
CCc1ccc(C2CC(=O)c3c([nH]c(C(=O)OCCOc4ccccc4)c3C)C2)cc1 (centres undefined)	/	/	-4	/	/	/	/
CN[C@]1(C)[C@@H]2CC[C@@H](C2)C1(C)C	/	/	-1	/	/	-3%	/
C=CCn1c(-c2cccc(OCC)c2)n[nH]c1=S	/	-2%	/	-4%	/	/	/
Cc1ccc(C)c(Cn2nnc3c(=O)[nH]c(C(=O)NCC4CCCO4)nc32)c1 (centres undefined)	-3	-5%	2	-11%	1.3µM*	2%	0.4µM*
O=c1[nH]c2ccc(S(=O)(=O)Nc3ccc(-c4nnc5n4CCCCC5)cc3)cc2o1	?	5%[38.3 µM]	-7	-4%	0.2µM*	-3%	0.13µM*
CN(C)/C=C(/C#N)C(=O)c1cccc(Oc2ccc(C(C)(C)C)cc2)c1	-4	36%[38.3 µM]	3	-8%	22µM*	14%	/
CC1=NN(c2ccccc2)C(=O)/C1=C/c1ccc[nH]1	-20	5%	/	-3%	-5%	-2%	/
CC(C)n1nc(C(=O)Nc2nc3ccccc3[nH]2)c2ccccc2c1=O	/	18%	/	?	/	/	/
Cc1ccc(S(=O)(=O)/N=C(/c2ccc(F)cc2)N2CCCC2)cc1	/	1%	/	-9%	/	/	/
Cc1cccc(NC(=O)CN(c2ccc(F)cc2)S(C)(=O)=O)c1	/	18%	/	?	/	/	/
O=C(CCc1ccc(Oc2cc([N+](=O)[O-])cc([N+](=O)[O-])c2)cc1)N1CCCCCC1	-24	16%	8	13µM*	0.89µM*	-1%	0.4µM*
COCCNC(=O)c1nc2c(nnn2Cc2cc(C)ccc2C)c(=O)[nH]1	?	5%	0	?	0.2µM*	2%	0.71µM*
CCOC(=O)c1sc(NC(=O)CSc2n[nH]c(-c3ccccc3)n2)c(C#N)c1C	21	17%	1	2.8µM*	1µM*	-4%	1.1µM*

Compound activity deposited in PubChem BioAssay by National Center for Advancing Translational Sciences (NCATS).
